Source: PubChem BioAssay (Tox21)
Values joined by “and” are separate entries in the source; they are usually repeats but may differ in a detail not shown here. Identical values can stand only once. Records with an inconclusive call do not appear. The source holds several records for some structures; these can differ, active in one and inactive in another. Active and inactive are the calls of the source. Calls come from the whole dose curve; as a rule, active = well fitted activation curve with a large enough effect in the repeat runs; inconclusive = weak or mixed curves; inactive = flat fitted curve, though single readings scatter.

Test: A CellTox Green Cytotoxicity Assay to monitor cytotoxicity in HEK293 cells - 32 hour (AID 1224881); note: nearly all actives have a fitted effect of over 40% in size
Settings: CellTox Green fluorescence; series mostly up to 76.8 µM; cytotoxicity increase: at the top concentration
Excerpt: National Center for Advancing Translational Sciences [NCATS]
NIH Chemical Genomics Center [NCGC]
U.S. Environmental Protection Agency [EPA]
National Institutes of Environmental Health Sciences [NIEHS]
National Toxicology Program [NTP]
Cell-based models are critical for drug discovery. Determining the natural cytotoxic effects resulting from test compounds is an essential research activity. A CellTox Green Cytotoxicity Assay to monitor cytotoxicity in real time of continues cell culture during 40 hours of the compound treatment was used to screen Tox21 10K library compounds in Hek293 cells. CellTox Green Cytotoxicity Assay is a nonlytic, homogeneous, biofluorescent method to measure cytotoxicity in cell culture after experimental manipulation. The assay system uses a proprietary asymmetric cyanine dye that is excluded from viable cells but preferentially stains the dead cell's DNA. […] Viable cells produce no appreciable increases in fluorescence. Therefore, the fluorescence signal produced by the binding interaction with dead cell DNA is proportional to cytotoxicity.
The mixture of Hek293 cell suspension and reagents were dispensed at 600cells/6 ul/well in 1536-well tissue culture treated black solid bottom plates using a Multidrop dispenser. After the assay plates were incubated at a 37 C/5% CO2 incubator for 5 hours, 23 nL of compounds dissolved in DMSO, positive and negative controls was transferred to the assay plate by a pintool work station. The plates were incubated at 37 C for 40 hours. The fluorescence intensity were measured at 0h, 8h, 16h, 24h, 32h and 40h time points using ViewLux plate reader during compound treatment.
% is set by controls: 0 for no effect and ±100 for the full control effect; potency is the fitted concentration of half-maximal effect.

| SMILES | cytotoxicity increase | Potency |
| --- | --- | --- |
| CCCCOC(=O)CO | 3.56% (inactive) | – |
| Cc1c(C)c2c(c(C)c1O)CC[C@@](C)(CCC[C@H](C)CCC[C@H](C)CCCC(C)C)O2 | -13.5% (inactive) | – |
| CN1CCC[C@@H]1CCO[C@](C)(c1ccccc1)c1ccc(Cl)cc1 | – | 26.8 µM (active) |
| Nc1cc(Cl)c(O)c(Cl)c1 | 22.5% (inactive) | – |
| S=c1nccc[nH]1 | -10.3% (inactive) | – |
| CCC(C)[O-].CCC(C)[O-].CCOC(=O)/C=C(/C)[O-].[Al+3] | 0.023% (inactive) | – |
| COC(=O)Nc1nc2ccc(C(=O)c3ccccc3)cc2[nH]1 | -11.1% [at 35.3 µM] (inactive) | – |
| Cc1c(C)c2c(c(C)c1OC(=O)c1cccnc1)CC[C@@](C)(CCC[C@H](C)CCC[C@H](C)CCCC(C)C)O2 | -17.6% [at 35.3 µM] (inactive) | – |
| Cc1cc(C(C#N)c2ccc(Cl)cc2)c(Cl)cc1NC(=O)c1cc(I)cc(I)c1O (stereo not given) | -3.25% [at 35.3 µM] (inactive) | – |
| COc1cc(S(=O)(=O)O)c(C)cc1N=Nc1c(O)ccc2cc(S(=O)(=O)O)ccc12 | -43.7% (inactive) | – |
| CC(C)=CCNc1ncnc2c1ncn2[C@@H]1O[C@H](CO)[C@@H](O)[C@H]1O | -5.21% [at 35.3 µM] (inactive) | – |
| COc1c(C)c2c(c(O)c1C/C=C(\C)CCC(=O)OCCN1CCOCC1)C(=O)OC2 | -2.3% [at 35.3 µM] (inactive) | – |
| CC[N+](CC)(CC)CCOC(=O)C(C1CCCC1)C1CCCC1 | 7.86% [at 35.3 µM] (inactive) | – |
| CCCCOC(=O)CC | 2.17% (inactive) | – |
| NC(=O)c1cccc([N+](=O)[O-])c1 | -3.67% (inactive) | – |
| Nc1nc(N)nc(-c2cc(Cl)ccc2Cl)n1 | -14.1% [at 35.3 µM] (inactive) | – |
| CCCCCCCCCCCCOCCOCCOCCOCCOCCOCCOCCOCCOCCO | – | 10.7 µM (active) |
| c1ccc(C(O[C@@H]2CCCN(CCc3ccc4c(c3)OCO4)C2)c2ccccc2)cc1 | -2.72% (inactive) | – |
| COc1ccc(-c2coc3cc(O)ccc3c2=O)cc1 | -20.1% (inactive) | – |
| CCN(CC)C(=O)c1cc(S(=O)(=O)Cc2ccccc2)c(N2CCC(c3ccccc3)CC2)cc1N(CC)CCN(C)C | – | 19.3 µM (active) |

| SMILES | cytotoxicity increase | Potency |
| --- | --- | --- |
| CC(C)(C)c1csc(-c2cc3cc(OCc4ccccc4CC(=O)O)ccc3o2)n1 | – | 54.9 µM (active) |
| CC(C)(C)CC(C)(C)c1ccc(Nc2ccc(C(C)(C)CC(C)(C)C)cc2)cc1 | 0.962% [at 6.97 µM] (inactive) | – |
| CCCCC(CC)CN1CN(CC(CC)CCCC)CC(C)(N)C1 (stereo not given) | – | 10.7 µM (active) |
| O=C1CCc2cc(OCCCCc3nnnn3C3CCCCC3)ccc2N1 | -0.617% [at 35.3 µM] (inactive) | – |
| Cc1cccc(C)c1NC(=O)c1ccc(N)cc1 | 8.49% [at 35.3 µM] (inactive) | – |
| CCCCCCCCCCCCCCCC[N+](C)(C)CC | – | 39 µM (active) and 21.3 µM (active) |
| CCCC(=O)OCCc1ccccc1 | – | 49 µM (active) |
| CNc1ccc([N+](=O)[O-])cc1 | 0.442% (inactive) | – |
| Oc1c(I)cc(Cl)c2cccnc12 | – | 10.9 µM (active) and inactive |
| CCOC(=O)NNc1ccc(N(CC)CC(C)O)nn1 (stereo not given) | -12.4% [at 35.3 µM] (inactive) | – |
| O=C1C(c2[nH]c3ccc(S(=O)(=O)O)cc3c2O)=Nc2ccc(S(=O)(=O)O)cc21 | -7.07% (inactive) | – |
| O=[N+]([O-])c1ccc(O)cc1C(F)(F)F | 12% (inactive) | – |
| CCCCN(CCCC)CC(O)c1cc(Cl)cc2c1-c1ccc(Cl)cc1/C2=C/c1ccc(Cl)cc1 (stereo not given) | 0.268% [at 35.3 µM] (inactive) | – |
| CCO[C@@H]1O[C@H](C(COCc2ccccc2)OCc2ccccc2)[C@H](OCc2ccccc2)[C@H]1O (stereo not given in full) | -9.67% [at 35.3 µM] (inactive) | – |
| [Cu+] | -1.63% (inactive) | – |
| CC(C(=O)O)c1ccc2c(c1)[nH]c1ccc(Cl)cc12 (stereo not given) | 4.48% [at 35.3 µM] (inactive) | – |
| CCN(CCN)c1cccc(C)c1 | 6.06% (inactive) | – |
| Cc1ccc(C(C)C)cc2c(C)ccc1-2 | 29% [at 35.3 µM] (inactive) | – |
| CC1=CCC(=C(C)C)CC1 | -7.13% (inactive) | – |
| O=S(=O)(O)c1ccc(Nc2nc(Nc3ccc(/C=C/c4ccc(Nc5nc(Nc6ccc(S(=O)(=O)O)cc6)nc(N(CCO)CCO)n5)cc4S(=O)(=O)O)c(S(=O)(=O)O)c3)nc(N(CCO)CCO)n2)cc1 | -10.4% [at 35.3 µM] (inactive) | – |
